Inconclusive results are not listed. Calls of active or inactive are those of the source. Calls come from the whole dose curve; as a rule, active = well fitted cell-killing curve with a large enough effect; inconclusive = small, poorly fitted or top-dose-only effect, or effect the other way; inactive = no such curve, though single readings can be large or run the other way.
Test: Quantitative High-Throughput drug screen in 47 multiple myeloma cell lines against the NCATS MIPE library collection: OPM2_DSMZ cell viability assay (AID 1919872); note: nearly all actives have a fitted effect of over 30% in size
Conditions: OPM2 myeloma viability, CellTiter-Glo ATP luminescence, 48 h; series mostly up to 45.8 µM; viability (% of DMSO): at the top concentration
Description: PI: Beverly A. Mock Ph.D.
Laboratory of Cancer Biology and Genetics,
Center for Cancer Research, National Cancer Institute,
National Institute of Health, Bethesda, Maryland
Drug resistance and disease progression are common in multiple myeloma (MM) patients, underscoring the need for new therapeutic combinations. […] We hypothesized that effective combinations would reduce MYC expression and enhance p16 activity. […] These preclinical data identify potentially useful drug combinations for evaluation in drug-resistant MM and reveal potential mechanisms of combined drug sensitivity.
Described herein is the primary MIPE qHTS used to cherrypick compounds. Validated compounds were then further tested for potential synergistic activiy.
[1] Peat TJ, Gaikwad SM, Dubois W, Gyabaah-Kessie N, Zhang S, Gorjifard S, Phyo Z, Andres M, Hughitt VK, Simpson RM, Miller MA, Girvin AT, Taylor A, Williams D, D'Antonio N, Zhang Y, Rajagopalan A, Flietner E, Wilson K, Zhang X, Shinn P, Klumpp-Thomas C, McKnight C, Itkin Z, Chen L, Kazandijian D, Zhang J, Michalowski AM, Simmons JK, Keats J, Thomas CJ, Mock BA. Drug combinations identified by high-throughput screening promote cell cycle transition and upregulate Smad pathways in myeloma. Cancer Lett. 2023 Aug 1;568:216284. doi: 10.1016/j.canlet.2023.216284. Epub 2023 Jun 24. PMID: 37356470; PMCID: PMC10408729.
SEQUENCE No. (e.g., 1, 2, 3, etc.); […] (e.g., Cells, Incubation, Reagent, etc.); VALUE and DESCRIPTION.
1; Cells; 5 uL; white, solid bottom 1536-well Greiner assay plate.
2; Compounds; 23 nL; Kalypsis pin tool (Wako USA) equipped with a 1536-well pin head to transfer to the assay plates.
3; Incubation; 48 hours; 37C incubation.
4; Reagent;5uL; CellTiter Glo (Promega).
5; Detector; 425V; Luminescence; Viewlux PerkinElmer.
NOTES (numbers refer to Sequence numbers above)
1. The cell-based screening methods employed in this study were like those previously published. Briefly, the corresponding myeloma cell lines were screened in 1,536-well plates with 500 cells, 5-uL per well for inhibition of cell viability (assessed by measuring ATP levels with CellTiterGlo).
2. NCATS MIPE 4.0 library of approved and investigational drugs were added using the Kalypsis pin tool. Wells treated with DMSO only for 100% viability and media only wells for 0% viability were used as controls.
3. The assay plates were covered and incubated for 48 hours in a 37C, 5% CO2 incubator with controlled humidity.
4. After 48 hours, CellTilter-GloTM luminescent substrate mix (Promega) reagent was added to the assay plate and plates we incubated for 5 min at room temperature.
5. Signal was measured as median relative luminescence units on a ViewLux (PerkinElmer) multiplate reader.
[1] Heske CM, Davis MI, Baumgart JT, Wilson K, Gormally MV, Chen L, Zhang X, Ceribelli M, Duveau DY, Guha R, Ferrer M, Arnaldez FI, Ji J, Tran HL, Zhang Y, Mendoza A, Helman LJ, Thomas CJ. Matrix Screen Identifies Synergistic Combination of PARP Inhibitors and Nicotinamide Phosphoribosyltransferase (NAMPT) Inhibitors in Ewing Sarcoma. Clin Cancer Res. 2017 Dec 1;23(23):7301-7311. doi: 10.1158/1078-0432.CCR-17-1121. Epub 2017 Sep 12. PMID: 28899971; PMCID: PMC6636827.
Potency is the fitted concentration of half-maximal effect.

SMILES | viability (% of DMSO) | Potency
CNC(=O)c1ccc(N2C(=S)N(c3cnc(C#N)c(C(F)(F)F)c3)C(=O)C23CCC3)cc1F | 84.3% (inactive) | –
CN(C)CC(C)(C)CNc1nn2c(-c3ccccc3)nnc2cc1C1CCC1 | 116% (inactive) | –
COC(=O)[C@]12CCC(C)(C)C[C@@H]1[C@@H]1C(=O)C=C3[C@@]4(C)C=C(C#N)C(=O)C(C)(C)[C@@H]4CC[C@@]3(C)[C@]1(C)CC2 | – | 0.833 µM (active)
O=C(CCCCCCC(=O)Nc1ccc([C@H]2O[C@@H](CSc3nc(-c4ccccc4)c(-c4ccccc4)o3)C[C@@H](c3ccc(CO)cc3)O2)cc1)NO | – | 20.9 µM (active)
C#Cc1cccc(Nc2ncnc3cc(OC)c(OCCCCCCC(=O)NO)cc23)c1 | – | 1.48 µM (active)
Cn1c(=O)n(-c2ccc(C(C)(C)C#N)cc2)c2c3cc(-c4cnc5ccccc5c4)ccc3ncc21 | – | 0.0743 µM (active)
Cc1cc(Nc2cc(CN3CCOCC3)c3nc(C)c(Cc4ccc(Cl)cc4F)n3n2)n[nH]1 | 78.3% (inactive) | –
CN(C)CCCN=c1c2ccccc2n(C)c2[nH]c(=O)n(C)c(=O)c12 | – | 20.9 µM (active)
Cc1cc(Nc2cc(N3CCN(C)CC3)nc(Sc3ccc(NC(=O)C4CC4)cc3)n2)n[nH]1 | – | 20.9 µM (active)
COc1ccc2c(OCc3nnc4ccc(-c5ccccc5)nn34)ccnc2c1 | 96.5% (inactive) | –
O=c1c2ccccc2nc2n1CCc1c-2[nH]c2ccccc12 | 99.5% (inactive) | –
O=c1[nH]c(=O)n(C2CCCO2)cc1F (stereo not given) | 104% [at 92.2 µM] (inactive) | –
CC(C)[C@H](C(=O)Nc1ccc(C(=O)NO)cc1)c1ccccc1 | – | 0.833 µM (active)
Cc1ccc(C(=O)Nc2ccc(CN3CCN(C)CC3)c(C(F)(F)F)c2)cc1C#Cc1cnc2cccnn12 | – | 5.26 µM (active)
O=C(c1cncc(Br)c1)N1CCC(N2CCCC2)CC1 | 95.7% (inactive) | –
COc1ccc(C(=O)CC2(O)C(=O)Nc3c(Cl)ccc(Cl)c32)cc1 (stereo not given) | – | 9.35 µM (active)
N#CCNC(=O)c1ccc(-c2ccnc(Nc3ccc(N4CCOCC4)cc3)n2)cc1 | – | 20.9 µM (active)
Nc1nc(-c2nn(Cc3ccccc3F)c3ncccc23)nc(N)c1N1CCOCC1 | 94.1% (inactive) | –
O=C(CCCCCCNC(=O)c1cnc(N(c2ccccc2)c2ccccc2)nc1)NO | – | 10.5 µM (active)
O=C1CCC[C@@H]2[C@H]3CCC[N+]4([O-])CCC[C@@H](CN12)[C@@H]34 (stereo not given in full) | 118% (inactive) | –

SMILES | viability (% of DMSO) | Potency
O=C(NCCS(=O)(=O)c1ccc(C(F)(F)F)cn1)c1ccc(Cl)cc1 | 105% (inactive) | –
COc1cc(C(=O)N2CCC(N3CCN(C)CC3)CC2)ccc1Nc1ncc2c(n1)N(C)c1ccccc1C(=O)N2C | – | 10.5 µM (active)
Cc1ccc2nc(NC(=O)CSc3nc4c(c(=O)n3-c3ccccc3)SCC4)sc2c1 | – | 20.9 µM (active)
CCCCOc1c(C(=O)c2c(F)cc(C)cc2F)cnc2n[nH]cc12 | – | 7.43 µM (active)
CC(=O)OCCN1C(=O)c2c(C)nc3ccc(S(=O)(=O)N4CCOCC4)cc3c2C1=O | 101% (inactive) | –
Cc1nc(N)ncc1-c1nc(N2CCOCC2)c2sc(C(C)(C)O)cc2n1 | – | 3.72 µM (active)
c1nc2nc(Nc3ccc(N4CCOCC4)cc3)nc(NC3CCCCC3)c2[nH]1 | – | 11.8 µM (active)
OCc1ccc(-c2ccc(-c3ccc(CO)s3)o2)s1 | – | 23.5 µM (active)
CNC(=O)c1c(F)cccc1Nc1nc(Nc2cc3c(cc2OC)CCN3C(=O)CN(C)C)nc2[nH]ccc12 | – | 11.8 µM (active)
NC(=O)c1c(OCc2c(F)cc(Br)cc2F)nsc1NC(=O)NCCCCN1CCCC1 | – | 20.9 µM (active)
CCNC(=O)Nc1ccc2ncc(Nc3ccc(C)cc3)nc2n1 | 84.3% (inactive) | –
CN1CCC(CNc2ccc3ncc(-c4cccc(OC(F)(F)F)c4)n3n2)CC1 | – | 23.5 µM (active)
O=C(C=Cc1cccc(S(=O)(=O)Nc2ccccc2)c1)NO | – | 3.82 µM (active)
CC1COC2(CCN(c3nc(=O)c4cc(C(F)(F)F)cc([N+](=O)[O-])c4s3)CC2)O1 (stereo not given) | 126% (inactive) | –
CC=CC1=C(C(=O)O)N2C(=O)[C@H](NC(=O)[C@H](N)c3ccc(O)cc3)[C@@H]2SC1 | 99.2% (inactive) | –
Clc1cccc(-n2nnnc2NCc2ccccc2Oc2ccccn2)c1Cl | 104% (inactive) | –
O=C(O)CCCc1c[nH]c2ccccc12 | 106% (inactive) | –
O=C(O)Cn1nnc(-c2cc(N3CCC(Oc4cc(F)ccc4Br)CC3)no2)n1 | 103% (inactive) | –
CC(=O)OCC(=O)[C@@]1(O)[C@H](C)C[C@H]2[C@@H]3C=C(C)C4=Cc5c(cnn5-c5ccccc5)C[C@]4(C)[C@@H]3[C@@H](O)C[C@@]21C | – | 20.9 µM (active)
CC(C)c1noc(N2CCC(COc3ccc(-c4ccc(S(C)(=O)=O)cc4)nc3)CC2)n1 | 79.8% (inactive) | –

Reference: PubChem BioAssay (NCATS)
